Assay results reported in PubChem BioAssay (NCATS).
Results filed as inconclusive are left out. Activity calls are given as the source filed them. Calls follow the shape of the dose curve; as a rule, active = well fitted inhibition curve with a large enough effect; inconclusive = small, poorly fitted or top-dose-only effect; inactive = flat fitted curve, though single readings scatter.

Assays:
Assay in all cases: qHTS profiling for inhibitors of Plasmodium falciparum proliferation (AID 504749); also: nearly all actives have a fitted effect of over 60% in size
7G8 = conditions: P. falciparum in erythrocytes, SYBR Green DNA, 72 h; series mostly up to 12.8 µM
Method in brief: (§1)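 SYBR Green fluorescence (ex 485 nm, em 535 nm) reports parasite DNA after 72 h compound exposure of infected red cells at 0.3% parasitemia, 2.5% hematocrit; signal normalized to 0.29 uM artemisinin and vehicle wells.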

AA1029 = conditions: P. falciparum in erythrocytes, SYBR Green DNA, 72 h; series mostly up to 28.7 µM
Method in brief: as §1

CP191 = conditions: P. falciparum in erythrocytes, SYBR Green DNA, 72 h; series mostly up to 28.7 µM
Method in brief: as §1

CP211 = conditions: P. falciparum in erythrocytes, SYBR Green DNA, 72 h; series mostly up to 28.7 µM
Method in brief: as §1

CP217 = conditions: P. falciparum in erythrocytes, SYBR Green DNA, 72 h; series mostly up to 28.7 µM
Method in brief: as §1

CP250 = conditions: P. falciparum in erythrocytes, SYBR Green DNA, 72 h; series mostly up to 12.8 µM
Method in brief: as §1

CP252 = conditions: P. falciparum in erythrocytes, SYBR Green DNA, 72 h; series mostly up to 12.8 µM
Method in brief: as §1

CP256 = conditions: P. falciparum in erythrocytes, SYBR Green DNA, 72 h; series mostly up to 28.7 µM
Method in brief: as §1

CP291 = conditions: P. falciparum in erythrocytes, SYBR Green DNA, 72 h; series mostly up to 28.7 µM
Method in brief: as §1

CP297 = conditions: P. falciparum in erythrocytes, SYBR Green DNA, 72 h; series mostly up to 28.7 µM
Method in brief: as §1

CP315 = conditions: P. falciparum in erythrocytes, SYBR Green DNA, 72 h; series mostly up to 28.7 µM
Method in brief: as §1

CP329 = conditions: P. falciparum in erythrocytes, SYBR Green DNA, 72 h; series mostly up to 28.7 µM
Method in brief: as §1

DIV14 = conditions: P. falciparum in erythrocytes, SYBR Green DNA, 72 h; series mostly up to 28.7 µM
Method in brief: as §1

DIV17 = conditions: P. falciparum in erythrocytes, SYBR Green DNA, 72 h; series mostly up to 28.7 µM
Method in brief: as §1

FAB9 = conditions: P. falciparum in erythrocytes, SYBR Green DNA, 72 h; series mostly up to 28.7 µM
Method in brief: as §1

JCK = conditions: P. falciparum in erythrocytes, SYBR Green DNA, 72 h; series mostly up to 28.7 µM
Method in brief: as §1

N140 = conditions: P. falciparum in erythrocytes, SYBR Green DNA, 72 h; series mostly up to 28.7 µM
Method in brief: as §1

PC15 = conditions: P. falciparum in erythrocytes, SYBR Green DNA, 72 h; series mostly up to 28.7 µM
Method in brief: as §1

SC27B = conditions: P. falciparum in erythrocytes, SYBR Green DNA, 72 h; series mostly up to 28.7 µM
Method in brief: as §1

TAB165 = conditions: P. falciparum in erythrocytes, SYBR Green DNA, 72 h; series mostly up to 28.7 µM
Method in brief: as §1

Measured: Potency

C[C@]12CC[C@H]3[C@@H](CCC4=CC(=O)CC[C@@]43C)[C@@H]1CC[C@@H]2O
inactive: 7G8 | AA1029 | CP191 | CP211 | CP217 | CP250 | CP252 | CP256 | CP291 | CP297 | CP315 | CP329 | DIV14 | DIV17 | FAB9 | JCK | N140 | PC15 | SC27B | TAB165
